Bioassay records as filed in PubChem BioAssay.
GSH fluor: GSH bead compound fluorescence profile; GSH beads flow cytometry, compound fluorescence 488/530 nm; hits give high values; fluorescence (KMESF) at 10 µM; 190,000 tested, 0.25% active; in the data active means fluorescence above about 89;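 further: glutathione beads carrying GST-tagged Bcl family fusion proteins plus one bare bead set; values are compound well signal with DMSO vehicle wells as background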
Avidin fluor: avidin bead compound fluorescence profile. Avidin beads, compound fluorescence 488/530 nm, flow cytometry; hits give high values. fluorescence (KMESF) at 10 µM. 220,000 tested, 0.38% active. AID 1775; in the data active means fluorescence above about 47
RGS16-Gao: RGS16-Galphao interaction regulator (human). bead-based flow cytometry RGS16-Galphao binding, fluorescence; actives lie on both sides. binding response (% of control), % at 10 µM. 220,000 tested, 0.38% active;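 further: Galphao activated by GDP with aluminum fluoride before binding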
Target sequence (O15492 whole entry, looked up): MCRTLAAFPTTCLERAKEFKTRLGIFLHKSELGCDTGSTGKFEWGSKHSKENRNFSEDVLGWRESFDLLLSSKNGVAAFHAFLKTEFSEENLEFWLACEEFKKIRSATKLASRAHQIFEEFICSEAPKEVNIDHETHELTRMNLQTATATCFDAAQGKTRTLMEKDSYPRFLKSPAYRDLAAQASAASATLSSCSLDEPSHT
Target sequence (P09471 whole entry, looked up): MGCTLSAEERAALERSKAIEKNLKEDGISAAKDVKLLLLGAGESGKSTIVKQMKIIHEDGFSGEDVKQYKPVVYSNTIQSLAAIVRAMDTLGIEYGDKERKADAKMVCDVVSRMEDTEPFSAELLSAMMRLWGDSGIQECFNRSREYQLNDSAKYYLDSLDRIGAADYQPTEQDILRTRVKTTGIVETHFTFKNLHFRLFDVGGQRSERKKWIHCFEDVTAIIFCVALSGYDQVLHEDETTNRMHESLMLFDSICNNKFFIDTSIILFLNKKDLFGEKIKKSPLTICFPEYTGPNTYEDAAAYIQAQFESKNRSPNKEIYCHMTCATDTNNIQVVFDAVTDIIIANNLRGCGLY
RGS7-Gao reg: modulates binding of RGS7 to human Galphao; P09471; Multiplexed bead flow cytometry; actives lie on both sides; binding response (% of control), % at 10 µM; 220,000 tested, 0.35% active; AID 1439; in the data active means binding response below about 49% or above about 150%; inconclusive means no clear call, values can overlap the other calls; inactive means in between;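 further: fluorescent Galphao held in activated GDP-AlF4 state binding bead-coupled RGS7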
Target sequence (P09471 whole entry, looked up): as above
RGS4-Gao reg: modulates binding of RGS4 to human Galphao; P09471; binding response (% of control), % at 10 µM; AID 1415; Multiplexed bead flow cytometry; actives lie on both sides; 220,000 tested, 0.33% active; in the data active means binding response below about 49% or above about 150%; inactive means in between;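 further: fluorescent Galphao activated with aluminum fluoride binding bead-coupled RGS4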
RGS8-Gao: regulators of human RGS8-Galphao interaction; P09471; multiplexed bead flow cytometry, RGS8-Galphao binding; actives lie on both sides; response (percent of control binding), % at 10 µM; 220,000 tested, 0.34% active; AID 1423; in the data active means response below about 60% or above about 140%; inactive means in between;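 further: Galphao activated as the GDP aluminium fluoride complex binding bead-coupled RGS8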
RGS4-Gao HTS: modulates binding between human RGS4 and Galphao | multiplexed bead flow cytometry, RGS–Galpha-o binding | 1,600 tested, 99% active | shares compounds with RGS16-Gao | RGS4–Galpha-o binding response, % at 10 µM;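 further: fluorescently labeled Galpha-o bound to GDP with aluminium fluoride binding biotinylated RGS beads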
Biotin-avidin: biotin-avidin bead binding disruption counter-screen; shares compounds with RGS16-Gao; 1,700 tested, under 10 active; streptavidin beads, fluorescein-biotin binding, flow cytometry; inhibition, % at 10 µM;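 active means inhibition above 50%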;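 further: median green fluorescence of gated singlet beads compared with DMSO control wells; 0% = DMSO wells and 100% = complete loss of bead fluorescence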
RGS8-Gao single: confirmation of regulators of human RGS8-Galphao interaction. shares compounds with RGS16-Gao. bead-based flow cytometry RGS8-Galphao binding, fluorescence; actives lie on both sides. binding response (% of control), % at 10 µM. 1,700 tested, 3% active. AID 1836; in the data active means binding response below about 72% or above about 130%; inactive means in between;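 further: Galphao activated as GDP AlF4 complex before binding bead RGS8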
RGS7-Gao confirm: RGS7-Galphao interaction regulation, single point confirmation; bead-based flow cytometry RGS7-Galphao binding; actives lie on both sides; shares compounds with RGS16-Gao; 1,700 tested, 7.8% active; response (percent of control binding), % at 10 µM; AID 1837; in the data active means response below about 75% or above about 130%; inactive means in between;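 further: fluorescent Galphao activated with GDP and aluminum fluoride binding bead-coupled RGS7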
RGS16-Gao single: confirmation of regulators of human RGS16-Galphao interaction | response (% of control binding), % at 10 µM | AID 1838 | bead-based flow cytometry, RGS16-Galphao binding; actives lie on both sides | 1,700 tested, 4% active | shares compounds with RGS16-Gao; in the data active means response below about 74% or above about 130%; inactive means in between;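 further: Galphao activated as the GDP aluminium fluoride complex binding bead-coupled RGS16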
RGS4-Gao confirm: confirmation of regulators of human RGS4-Galphao interaction; AID 1840; shares compounds with RGS16-Gao; RGS4-Galphao binding, multiplexed bead flow cytometry; actives lie on both sides; 1,700 tested, 4% active; binding response (% of control), % at 10 µM; in the data active means binding response below about 74% or above about 130%; inactive means in between
RGS19-Gao single: confirmation of regulators of human RGS19-Galphao interaction; bead-based flow cytometry RGS19-Galphao binding; actives lie on both sides; shares compounds with RGS16-Gao; response (percent of control binding), % at 10 µM; 1,700 tested, 5% active; in the data active means response below about 50% or above about 160%; inactive means in between;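 further: 100% = no compound control and 0% = blank background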
Active calls of the source: *; i = inactive; ? = inconclusive; . = not tested or not shown; [ ] = another dose, or the depositor's remark. Shown are actives, neighbours in structure and some others; about 1.2% of the full set was active somewhere. Unless noted, how the calls were made is not given here.

SMILES	GSH fluor	Avidin fluor	RGS16-Gao	RGS7-Gao reg	RGS4-Gao reg	RGS8-Gao	RGS4-Gao HTS	Biotin-avidin	RGS8-Gao single	RGS7-Gao confirm	RGS16-Gao single	RGS4-Gao confirm	RGS19-Gao single
CCOC(=O)C(C(=O)OCC)C1OC(=O)c2cc3c(cc21)C(=O)OC3C(C(=O)OCC)C(=O)OCC (stereo not given)	14	200*	124.3	358.7*[activator]	141.0	87.1	141.0*	1.6	89.5	86.5	88.6	91.2	82.5
O=C(Nc1ccc2c(c1)C(=O)OC2)c1ccc(F)cc1F	.	6	104.7	?	102.1	103.4	.	.	.	.	.	.	.
Cc1ccc(CNC(=O)CSc2nc3ccsc3c(=O)n2NC(=O)c2ccccc2)cc1	13	5	99.7	95.8	98.7	98.3	.	.	.	.	.	.	.
N#CC(C(=O)OC1CCCCC1)c1nc2ccccc2nc1N1CCOCC1 (stereo not given)	4	110*	105.9	171.3*[activator]	119.4	95.8	119.4*	.	.	.	.	.	.
COc1ccc(CN2CCN(S(=O)(=O)c3ccc(F)cc3)CC2)c(OC)c1OC	56	9	98.7	98.5	84.1	101.0	.	.	.	.	.	.	.
CCCCN1C(=O)N(C)C2NC(=O)NC21 (stereo not given)	14	10	101.8	98.1	99.8	98.4	.	.	.	.	.	.	.
Cc1nc([N+](=O)[O-])cn1Cc1cccc([N+](=O)[O-])c1	9	10	97.2	100.4	96.6	99.9	.	.	.	.	.	.	.
O=C1NCC(O)=C1C=NC12CC3CC(CC(C3)C1)C2	30	13	106.4	99.8	102.3	106.7	.	1.0	101.0	99.6	100.1	100.0	91.3
c1ccc2c(C3=NNC(=NC4CCCCC4)SC3)c[nH]c2c1	5	8	5.2*	95.1	96.0	79.5	96.0*	0.3	102.2	100.9	102.8	105.1	97.2
COc1ccccc1NC(=O)c1cc2cc(Br)ccc2cc1O	.	6	84.0	?	87.2	90.2	.	.	.	.	.	.	.
CCOC(=O)C1CCCN(C(=O)/C=C/c2cc(OC)c(OC)c(OC)c2)C1 (stereo not given)	17	114*	102.8	170.1*[activator]	102.7	91.8	102.7*	1.4	102.3	97.9	97.4	98.9	90.0
CN(C)c1nc(N)c2ncc(=S)[nH]c2n1	14	9	98.7	?	98.6	96.6	.	.	.	.	.	.	.
COc1ccc(NC(=O)Cn2nnc(-c3ccccc3NC(=O)c3ccco3)n2)cc1	14	35	102.8	105.2	105.9	103.1	.	.	.	.	.	.	.
C[C@H](NC(=O)c1nc[nH]c1C(=O)N[C@H](C)c1ccccc1)C(=O)OC(C)(C)C	18	1	15.8*	16.8*	25.4*	20.6*	.	-0.5	113.6	119.0	121.7	113.6	106.0
Cc1cccc(NCc2cc(Cl)cc(Cl)c2O)n1	17	175*	322.7*[activator]	278.1*[activator]	274.1*[activator]	101.8	.	-0.4	107.6	86.3	111.4	94.7	70.5
CC1(C)Cc2cccc(OCC(=O)Nc3cc(C(F)(F)F)ccc3N3CCOCC3)c2O1	22	141*	107.1	226.5*[activator]	118.1	97.0	118.1*	0.3	99.0	99.0	100.1	100.7	89.9
COc1ccc(C2=[N+](C)CCn3cccc32)c(OC)c1	10	16	204.5*[activator]	142.2	159.7*[activator]	124.1	.	-0.1	108.7	119.1	117.1	115.4	111.2
Cc1ccc(NC(=O)Nc2c(Cl)cccc2Cl)cn1	.	7	106.4	?	103.0	103.9	.	.	.	.	.	.	.
Nc1cccc(CCc2nc3cc4ccccc4cc3[nH]2)c1	8	6	8.6*	82.6	88.7	69.5	88.7*	-1.3	98.4	92.9	94.4	97.1	107.6
O=C(C[n+]1cccc(CNC(=O)c2ccc(OC(F)F)cc2)c1)Nc1cccc(C(F)(F)F)c1	9	4	107.2	104.1	105.5	106.5	.	.	.	.	.	.	.
N#Cc1nc(-c2ccccc2F)oc1NCCN1CCOCC1	23	2	274.6	134.0	149.1	176.5*[activator]	149.1*	-1.4	98.2	98.5	96.3	97.3	92.0
S=C1N(c2ccccc2)C(c2ccccc2)N2CCCN12 (stereo not given)	14	13	96.2	97.5	101.7	102.5	.	.	.	.	.	.	.
C=CCc1cccc(/C=N/NC(=O)c2ccccc2OC)c1O	11	5	96.4	97.2	96.0	98.4	.	.	.	.	.	.	.
CCc1nnc(NC(=O)CC(=O)Nc2ccccc2C(=O)O)s1	45	.	.	.	.	.	.	-0.3	97.7	97.8	100.0	98.6	87.7
CCc1nccn1S(=O)(=O)c1cc(C)c(OC)cc1C	17	5	113.2	103.5	102.0	106.2	.	.	.	.	.	.	.
SMILES	GSH fluor	Avidin fluor	RGS16-Gao	RGS7-Gao reg	RGS4-Gao reg	RGS8-Gao	RGS4-Gao HTS	Biotin-avidin	RGS8-Gao single	RGS7-Gao confirm	RGS16-Gao single	RGS4-Gao confirm	RGS19-Gao single
NC(=O)COC(=O)c1cc(Cl)cc(Cl)c1N	10	9	97.2	92.5	98.0	99.8	.	.	.	.	.	.	.
COc1ccc(Cl)cc1S(=O)(=O)N1CCCC1	44	.	.	.	.	.	.	0.5	102.1	103.4	106.2	103.0	109.9
COc1cc(N(C(=O)Cc2cccs2)C(C(=O)NC2CCCCC2)c2cccc(OC)c2OC)ccc1-n1cnnn1 (stereo not given)	10	6	23.9*	88.4	91.8	82.5	91.8*	0.3	101.2	105.0	100.0	101.3	98.4
O=C(COc1ccc2c(c1)OCO2)Nc1ccccc1C(F)(F)F	20	7	100.8	98.4	99.1	101.3	.	.	.	.	.	.	.
CC1CCCC(NC(=O)CCCn2c(=O)[nH]c3cc(Cl)ccc3c2=O)C1C (stereo not given)	36	100*	204.1*[activator]	175.7*[activator]	212.4*[activator]	110.1	.	1.0	104.8	102.2	105.3	104.4	107.0
CCC(=O)Nc1cc(-c2nn(CC(=O)N3CCCCC3)c(=O)c3ccccc23)ccc1N1CCOCC1	34	143*	108.5	155.4*[activator]	117.0	100.1	117.0*	-1.6	103.6	99.6	102.9	101.3	111.6
CCOc1ccc(/C=C/C(=O)c2ccccc2)cc1	.	-1	-3.6*	?	-8.9*	23.1*	.	-3.2	99.2	88.1	94.4	94.6	73.6
